Screening data (PubChem BioAssay)
TEAD-YAP block: TEAD-YAP interaction inhibition, primary screen, TEAD-YAP interaction inhibitor project, luminescence, HEK-TIYL cells | 1.4% of 640,000 active | inhibition, % at 9.12 µM | TEAD-Gal4/YAP UAS-luciferase luminescence; in the data active means inhibition above about 32%;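 further: 0% = median of test compound wells and 100% = reference inhibitor wells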
GPR151 ag: activators of human GPR151, primary screen, cell-based, PathHunter beta-arrestin, luminescence. AID 1508602, 2020. PathHunter beta-arrestin GPR151 cells. activation, % at 11.2 µM. 1% of 650,000 active; in the data active means activation above about 4.9%;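 further: 0% = median of compound wells and 100% = cells with positive control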
Target sequence (Q8TDV0 whole entry, looked up): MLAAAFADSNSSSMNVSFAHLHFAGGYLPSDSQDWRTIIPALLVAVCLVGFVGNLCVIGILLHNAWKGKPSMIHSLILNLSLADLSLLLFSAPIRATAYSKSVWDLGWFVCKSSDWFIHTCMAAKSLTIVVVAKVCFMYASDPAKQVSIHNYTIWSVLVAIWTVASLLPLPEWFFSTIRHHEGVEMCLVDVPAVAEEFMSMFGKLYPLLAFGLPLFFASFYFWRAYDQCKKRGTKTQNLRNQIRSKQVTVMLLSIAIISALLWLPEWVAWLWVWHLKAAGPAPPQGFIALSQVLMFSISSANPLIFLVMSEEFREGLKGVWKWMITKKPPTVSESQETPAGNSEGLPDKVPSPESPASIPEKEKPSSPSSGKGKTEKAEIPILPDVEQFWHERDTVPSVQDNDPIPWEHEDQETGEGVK
FBW7 act: FBW7 E3 ligase activators, primary screen, biochemical, AlphaScreen, human; F-box/WD repeat-containing protein 7 (Homo sapiens), Q969H0; AlphaScreen FBW7–phospho-cyclin E peptide binding, activator screen; normalized activity (activation), % at 26.1 µM; 0.13% of 650,000 active; in the data active means normalized activity above about 1.9%;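 further: purified mutant Fbw7 with reduced substrate affinity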
MITF primary: MITF inhibitors, primary screen, biochemical, AlphaScreen, human | Microphthalmia-associated transcription factor (Homo sapiens), O75030 | AlphaScreen MITF homodimerization, bead proximity signal | inhibition, % at 2.6 µM | 0.91% of 650,000 active; in the data active means inhibition above about 50%;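 further: 0% = vehicle wells with protein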
GPR151 conf act: GPR151 activators, triplicate retest, confirmation, cell-based, PathHunter beta-arrestin, luminescence; shares compounds with GPR151 ag; GPR151 PathHunter beta-arrestin cells, 90 min; % of EA-reagent control over plate median; activation, % at 11.2 µM; 6,700 tested, under 10 active; AID 1508609, 2020;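 active means mean percent activation across replicates above the confirmation screen cutoff of 4.91%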
GPR119 counter: GPR119 activators in beta-arrestin cells, counter-screen for GPR151 activator project, cell-based, PathHunter beta-arrestin, luminescence, triplicate; shares compounds with GPR151 ag; 90 min; 0 = compound-well median, 100 = enzyme-acceptor control; activation, % at 11.2 µM; 0.3% of 6,700 active;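 active means mean percent activation in the counterscreen above 29.09%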;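 further: counterscreen on off-target GPR119 to flag nonselective hits from the GPR151 activator screen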
* hit, by the source's call; nt = not tested or not shown. Compounds with a hit are over-represented: about 3.5% of the library has one in this group of screens.

SMILES	TEAD-YAP block	GPR151 ag	FBW7 act	MITF primary	GPR151 conf act	GPR119 counter
N#C/C(=C/c1ccc(F)cc1)c1ccc(C#N)cc1	-8.2	8.3*	0.2	10.1	0.3	0.6
COC(=O)c1c(NC(=O)c2ccco2)sc(C(=O)Nc2ccc(F)cc2)c1C	4.5	-0.1	0.0	-2.1	nt	nt
CCOc1cc(/C=N/N=C(\N)c2nonc2N)ccc1O	-69.0	-0.6	0.0	-6.8	nt	nt
CC(=O)Nc1sc2c(c1C(N)=O)CCN(C(C)=O)C2	3.5	0.8	0.2	14.9	nt	nt
CCOc1ccc(CN2CCN(Cc3cnc(-c4ccccc4)s3)CC2CCO)cc1 (centres undefined)	12.1	-0.5	0.0	15.9	nt	nt
CC(C)n1c(Nc2ccc3ncccc3c2)nc2c(NCCN3CCOCC3)ncnc21	-4.5	6.4*	0.0	14.1	0.4	0.0
COc1ccc(SCC(=O)N(CCN(C)C)c2nc3ccc(C)cc3s2)cc1	-35.4	-0.5	0.0	-9.2	nt	nt
CCOC(=O)c1c(NC(=O)C2CC=CCC2C(=O)O)sc2c1CCC(C)C2 (centres undefined)	-8.7	0.2	0.0	22.9	nt	nt
CNC(=O)c1cc(-c2ccc(C)cc2)nc2ccccc12	-4.8	5.4*	0.8	11.5	-1.8	-13.3
CC(=O)/C=C/c1ccc(OC(F)F)cc1	4.7	6.0*	0.0	11.8	-0.1	-4.9
CC1CN(S(=O)(=O)c2cc3c4c(c2)CC(=O)N4CCC3)CC(C)O1 (centres undefined)	-1.9	0.0	-0.1	1.9	nt	nt
COc1ccc(-n2c(O)c(C=NCc3ccc(F)cc3)c(=O)[nH]c2=O)cc1	5.1	7.1*	0.1	18.4	-1.2	-5.4
CCOC(=O)c1c(NC(=O)CSc2nnc(CNC(=O)c3cccs3)n2C)sc2c1CCC2	-19.1	-0.1	0.1	-22.4	nt	nt
COC(=O)C(=O)CC(=O)c1ccc2c3c(cccc13)CC2	2.8	-0.9	-0.1	0.3	nt	nt
CCCC(c1nnnn1Cc1ccco1)N1CCN(C(=O)c2ccco2)CC1 (centres undefined)	-3.1	-0.6	0.1	-4.8	nt	nt
Cc1nnc2c(N3CCN(c4ccccn4)CC3)nc3ccccc3n12	1.3	6.2*	-0.1	-6.2	0.0	-2.0
CCOc1cc(C(=O)NCc2ccccc2)ccc1OC	0.8	14.1*	-0.1	-6.2	0.0	-7.9
Cn1nccc1Nc1nccc(Nc2ccccc2)n1	-4.8	7.5*	0.0	-4.6	0.8	5.2
Cc1cc(C)cc(C(=O)OCC(=O)N2CCCC2)c1	-8.8	-0.2	0.3	2.9	nt	nt
O=S(=O)(Nc1ccc(S(=O)(=O)Nc2ccccc2)cc1)c1ccccc1	2.6	-0.7	0.7	17.2	nt	nt
Cc1ccc(NC(=O)CC(C)(C)C)cc1Cl	-5.8	5.2*	0.1	-2.2	-0.3	5.1
Cc1nc(C)n(-c2ccc(Nc3cc(-c4nn(-c5nccs5)cc4-c4ccccc4)ccn3)cc2)n1	10.7	-0.3	0.0	2.8	nt	nt
COc1cccc(-n2c(O)c(/C=C3\C(C)=Nc4ccc([N+](=O)[O-])cc43)c(=O)[nH]c2=S)c1	6.7	0.9	-0.2	6.7	nt	nt
CC1=C(C(=O)OCCc2ccccc2)C(c2ccccc2C(F)(F)F)C2=C(CCCC2=O)N1 (centres undefined)	-16.9	0.2	0.8	-1.6	nt	nt
COC(=O)c1ccc(OCC2c3cc(OC)c(OC)cc3CCN2C(=O)c2cccc(OC)c2OC)cc1 (centres undefined)	-12.8	5.3*	0.1	-0.1	0.8	1.1
SMILES	TEAD-YAP block	GPR151 ag	FBW7 act	MITF primary	GPR151 conf act	GPR119 counter
O=C1CSC(c2ccc(Cl)cc2)N1Cc1cn2ccccc2n1 (centres undefined)	4.5	5.0*	0.1	-7.7	-0.5	-2.3
COc1ccc(CNc2cc(C)nc(-c3ccccc3)n2)cc1	-5.1	-1.1	0.0	4.0	nt	nt
CC(=O)Nc1cccc(N=Cc2cc([N+](=O)[O-])cc(C)c2O)c1	-25.8	7.4*	0.2	3.7	-0.7	3.1
CC(=O)Nc1sc(N/N=C/c2cccc(Cl)c2)nc1-c1cccs1	8.9	7.5*	-0.1	8.8	-0.1	3.6
O=C(NNC(=O)c1ccc([N+](=O)[O-])cc1[N+](=O)[O-])c1cccc(Cl)c1	-15.3	-0.9	-0.2	0.8	nt	nt
COc1ccc(CNC(=O)c2cc3c(=O)[nH]c4ccccc4c3n2C)c(OC)c1	-4.9	6.4*	0.5	12.0	-1.1	-10.6
Cc1cccc(CC(Cc2nc3ccccc3[nH]2)c2nc3ccccc3[nH]2)c1 (centres undefined)	11.6	5.6*	-0.2	6.0	-0.3	-11.1
NC(=O)C1CCCc2c1[nH]c1ccc(Cl)cc21 (centres undefined)	7.2	0.6	0.1	14.8	nt	nt
Cc1ccc(NC(=O)CN2CCN(c3ccccc3C)CC2)cc1Br	-8.4	0.8	-0.1	15.1	nt	nt
COc1ccc(CN2CCN(Cc3cnc(-c4ccccc4)s3)CC2CCO)cc1C (centres undefined)	13.2	6.7*	-0.1	-4.5	-0.3	-3.8
COc1ccc(CN2CCC(N3CCCCC3)CC2)c(OC)c1	1.2	-0.5	0.1	25.4	nt	nt
COc1ccc(OCC(=O)Nc2ncc(Cc3ccc(Br)cc3)s2)cc1	1.0	-0.8	0.8	-158.8	nt	nt
Cc1ccc(C)c(N(CC(=O)NC(C(C)C)C(C)C)S(C)(=O)=O)c1	2.0	5.9*	-0.1	1.1	-0.5	3.3
CC(C)CCNC(=O)CCCCCn1c(=S)[nH]c2ccccc2c1=O	-2.9	-1.4	0.4	-1.3	nt	nt
Cc1ccc(CN2C(=O)CSc3ccc(NC(=O)Nc4nc(C)cc(C)n4)cc32)cc1	-14.8	7.4*	0.0	2.6	-0.1	-0.6
COc1ccc(/C=C/C(=O)Nc2sc3c(c2C(N)=O)CCCCC3)cc1	4.0	-0.1	0.0	12.9	nt	nt
COC(=O)c1c(OCc2ccncc2)cc(=O)n2c1CCN(C(=O)c1ccccc1C)CC2	-17.4	5.1*	-0.1	-19.1	0.9	-2.1
Cc1cc2c(c(=O)[nH]1)C(=O)O/C2=C/c1ccc(F)cc1	-14.0	-2.2	-0.2	-2.3	nt	nt
O=C(C1CCN(S(=O)(=O)N2CCOCC2)CC1)N1CCN(c2ncccn2)CC1	-4.9	-0.8	-0.1	-8.4	nt	nt
